High-throughput results (PubChem BioAssay)
JMJD2A Tudor – JMJD2A Tudor domain (human) inhibition. O75164. AlphaScreen JMJD2A-Tudor / H3K4me3 peptide binding. Potency, µM (titrated, usually from 114 µM), for the others: at the highest dose activity change, negative = inhibition, usual class: inhibitors. actives 4.4% (n = 390,000). AID 504339; further: on the % scale 0 is the no-effect control and ±100 the full control effect; nearly all actives have a fitted effect of over 50% in size
L3MBTL1 inh – inhibitors of human L3MBTL1 | Q9Y468 | AlphaScreen L3MBTL1–H3K9me1 peptide binding | Potency, µM (doses to about 57.1 µM), for inactives: at the highest dose activity, negative = inhibition, actives largely listed as inhibitors | actives 0.66% (n = 230,000); further: on the % scale 0 is the no-effect control and ±100 the full control effect; nearly all actives have a fitted effect of over 60% in size
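AlphaScreen proximity signal between nickel-chelate acceptor and streptavidin donor beads (final 10 ug/mL) reports binding of 50 nM L3MBTL1 to 75 nM biotin-H3 K9me1 peptide; complex incubated with compounds 30 min at room temperature; cefsulodin titration as control.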
BAZ2B inh – inhibitors of human BAZ2B bromodomain | Q9UIF8 | AlphaScreen BAZ2B-H3K14Ac peptide displacement | Potency, µM (highest dose often 114 µM), inactives show top-dose activity change, negative = inhibition, most hits filed as inhibitors | actives 4.4% (n = 360,000) | AID 504333; further: on the % scale 0 is the no-effect control and ±100 the full control effect; nearly all actives have a fitted effect of over 60% in size
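BAZ2B (50 nM) with biotin-H3(5-23)K14Ac peptide (50 nM) in PBS pH 7.4, 0.01% Tween-20, preformed 30 min, then compound 30 min at room temperature; top concentration 110uM. AlphaScreen streptavidin donor/nickel chelate acceptor beads (10 ug/mL final), 20 min dark, signal read.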
HP1b binding inh – inhibitors of HP1-beta chromodomain binding to methylated histone tails; AlphaScreen HP1-beta / biotin-H3K9me3 peptide binding; AID 540317; Potency, µM (highest dose often 114 µM), for the others: at the top dose activity change, negative = inhibition, usual class: inhibitors; actives 0.56% (n = 390,000); P83916; further: nearly all actives have a fitted effect of over 70% in size
Target sequence (P83916 whole entry, looked up): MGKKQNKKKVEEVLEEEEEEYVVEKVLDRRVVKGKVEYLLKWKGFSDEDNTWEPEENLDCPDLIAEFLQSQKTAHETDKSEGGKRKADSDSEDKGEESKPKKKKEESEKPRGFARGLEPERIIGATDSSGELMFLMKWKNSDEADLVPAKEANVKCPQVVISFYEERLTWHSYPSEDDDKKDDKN
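HP1-beta protein (50 nM final) preincubated 30 min at room temperature with biotinylated H3(1-18)K9me3 peptide (50 nM) in PBS pH 7.4, 0.01% Tween-20, then compound added for 30 min. AlphaScreen streptavidin donor/nickel chelate acceptor beads (10 ug/mL final), 30 min dark, luminescence read.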
Sfp inh – Sfp phosphopantetheinyl transferase inhibition; Biochemical Sfp PPTase activity, qHTS; Potency, µM, inactives show largest response in the series, negative = inhibition, actives largely listed as inhibitors; Q9F4F7; actives 3.5% (n = 310,000);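 further: the enzyme is Sfp with the accession as filed and its product quenches rhodamine fluorescence; 0% = enzyme reaction without inhibitor and -100% = no enzyme wells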
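With Hepes-Na pH 7.6 buffer containing 10 mM MgCl2, Sfp (15 nM) modified BHQ-2-YbbR (12.5 uM) using rhodamine-CoA (5 uM). Two reads 30 minutes apart at 525/598 nm yielded each well's rate.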
G9a block – inhibitors of human histone lysine methyltransferase G9a | Potency, µM (series often up to 102 µM), inactives show top-dose activity, negative = inhibition, usual class: inhibitors | G9a H3K9 monomethylation, AlphaScreen, 2 h | actives 8.8% (n = 350,000) | Q96KQ7 | AID 504332; further: on the % scale 0 is the no-effect control and ±100 the full control effect; nearly all actives have a fitted effect of over 75% in size
Target sequence (Q96KQ7 913-1193 limits assumed): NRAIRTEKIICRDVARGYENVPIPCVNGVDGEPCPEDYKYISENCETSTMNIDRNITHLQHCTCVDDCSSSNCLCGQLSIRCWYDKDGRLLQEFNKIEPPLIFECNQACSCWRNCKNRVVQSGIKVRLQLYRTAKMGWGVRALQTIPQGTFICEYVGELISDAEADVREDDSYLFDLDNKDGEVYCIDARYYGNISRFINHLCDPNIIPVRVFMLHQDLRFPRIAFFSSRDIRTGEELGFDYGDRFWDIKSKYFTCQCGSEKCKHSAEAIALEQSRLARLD
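Chemiluminescent proximity detection of H3K9 monomethylation, read after 10 min bead incubation in the dark. Reaction: 20 nM G9a, 500 nM biotin-H3K9 peptide, 20 uM SAM cofactor, 2 h, room temperature, following 15 min enzyme-compound preincubation.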
Numbers without * were called inactive; ? = inconclusive; / = no result shown; ! = repeats disagree; [ ] = another dose, or the depositor's remark. Only some compounds are listed: those with a hit (about 12% of all), similar ones and a draw of the others. The call rests on the fitted dose curve; in most records, active means well fitted curve in the direction sought with a large enough effect; inconclusive means small, poorly fitted or top-dose-only effect, or another doubt; inactive means no such curve, though single readings can be large; an effect the other way counts as inactive or inconclusive. Potency means the concentration at half of the fitted maximal effect.

SMILES | JMJD2A Tudor | L3MBTL1 inh | BAZ2B inh | HP1b binding inh | Sfp inh | G9a block
CCOc1ccc(OCc2ccc(C(=O)N/N=C(\C)c3ccccn3)cc2)cc1 | -22.9% | -23.7% | ? | 11.2% | 16.2% | 6.2%
COc1ccc(C2=NS(=O)(=O)N(C)C(C(=O)Nc3ccc(OC)c(OC)c3)=C2)cc1 | ? | -12.2% | ? | -21.6% | -11.5% | 35.5µM*
O=C1CN(S(=O)(=O)c2cccc(C(=O)O)c2)c2ccccc2N1 | -6.9% | / | 4.8% | 6.7% | -2.5% | 50.1µM*
CSc1ccc2nnc(-c3cccc(F)c3)n2n1 | -13.7% | 8.2% | 0.0% | 17.5% | -9.9% | 39.8µM*
COc1ccccc1NS(=O)(=O)c1cn(C)c(C)n1 | 5.4% | / | -5.2% | 1.6%[57 µM] | / | -1.6%[59 µM]
CCCc1cc(C(=O)NNC(=S)NCC2CCCO2)cs1 (stereo not given) | 4.5% | -14.1% | 6.8% | 39.1% | 6.9% | 4.5%[59 µM]
Cc1ccc(-c2nn(-c3ccccc3)cc2C2SCC(=O)N2Cc2ccccc2)o1 (stereo not given) | ? | -23.8% | ? | ? | 22.4µM* | 10µM*
Cc1ccc(S(=O)(=O)n2nnc3ccccc32)c(C)c1C | -32.6% | -4.5% | ? | 60.3% | 10.3% | 50.1µM*
COC(=O)c1ccc(COc2ccc(/C=N/NC(N)=S)cc2)o1 | -10.4% | -8.3% | -27.6% | 23.0% | -3.7% | 50.1µM*
COc1ncc2nc(-c3ccc(Cl)cc3)c(=O)n(CCC#N)c2n1 | / | / | / | / | ? | 11.4%[0.501 µM]
Cc1cc(=O)oc(C)c1C(=O)NCc1ccccn1 | 2.51µM* | ? | 15.8µM* | 19.2% | -28.8% | 1.58µM*
CN(C)CCNc1nc2sc3c(c2c(=O)n1Cc1ccccc1)CCCCC3 | 50.1µM* | / | 35.5µM* | -38.5% | -26.5% | ?
Cc1cc(OCC(=O)N2CCc3ccccc3C2)c(C)cc1Br | ? | 48.0% | 19.6% | 45.1% | -14.4% | 103.8%[59 µM]
COC(=O)c1ccc(-n2c(CCC(=O)O)ccc2-c2ccccc2)cc1 | -12.8% | / | ? | 1.4% | ? | -33.1%[2.33 µM]
Cc1ccccc1CSc1ncc(CO)n1Cc1ccc(F)cc1 | -21.4% | / | ? | 6.9%[57 µM] | / | 4.3%[59 µM]
O=C(NCc1cccnc1)c1cccc(S(=O)(=O)Nc2cccc(Cl)c2)c1 | -10.4% | 1.7% | 7.5% | 31.4% | / | 10.9%[59 µM]
CCC(C)c1ccc(NC(=S)N2CCN(C(=O)C3CCCO3)CC2)cc1 (stereo not given) | -15.2% | / | -16.1% | 14.0% | 2.6% | -9.9%
CC(=O)c1ccc(NC(=O)c2noc3c2CCC3)cc1 | -14.7%[11.4 µM] | / | 56.2µM* | ? | -5.3% | 39.8µM*
Cc1cc(C)c2c(=O)n(CC(=O)N3CCC(Cc4ccccc4)CC3)sc2n1 | / | -8.8% | 1.0% | / | 7.94µM* | 1.58µM*
Cc1ccc(S(=O)(=O)N2CCN(Cc3ccccc3C(F)(F)F)CC2)cc1 | ? | -0.3% | 56.2µM* | ? | ? | 31.6µM*
COC(=O)c1c(=O)n(O)c2ccc(OC)cc2[n+]1[O-] | ? | -8.6% | ? | 15.5% | ? | 31.6µM*
COc1ccc(CN2C(=O)/C(=C/c3ccc(-c4ccc(Cl)c(C(=O)O)c4)o3)SC2=S)cc1 | / | / | ? | / | 50.1µM* | 31.6µM*
CC1(C)O[C@H]2[C@@H](O1)[C@@H](C(=O)Nc1ccccc1O)O[C@@H]1OC(C)(C)O[C@@H]12 | 1.0% | / | 1.8% | 44.2% | / | 1µM*
Cc1nc(CSc2nsc(/C=C/N(C)C)c2C#N)cs1 | ? | ? | 39.8µM* | ? | ? | 20µM*
